Measurements: PubChem BioAssay (NCATS)
Records with an inconclusive call do not appear. The source made the active and inactive calls. Unless noted, calls follow the shape of the dose curve; as a rule, active = well fitted curve in the direction sought with a large enough effect; inconclusive = small, poorly fitted or top-dose-only effect, or another doubt; inactive = no such curve, though single readings can be large; an effect the other way counts as inactive or inconclusive.

Tests used:
[1] = Confirmation and Secondary Assay for Modulators of Hemoglobin Beta Chain Splicing at IVS2 654 locus (AID 910); also: % of control where 0% means no effect
Outline: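 HeLa cells stably carrying EGFP interrupted by mutant beta-globin IVS2-654 intron (CMV-driven) were treated with compound for 2 days at 37C; corrected splicing was scored as total peak GFP intensity per well (488 nm excitation, 500-520 nm emission).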

[2] = Confirmation and Secondary Assay for Modulators of Hemoglobin Beta Chain Splicing at IVS2 705 locus (AID 930);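 also: HeLa cells stably expressing the EGFP-705 splicing reporter; GFP fluorescence per well restored by corrected splicing of the IVS2-705 intron in EGFP; % of control where 0% means no effect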
Outline: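 Read-out: total peak GFP fluorescence per well (488 nm excitation, 500-520 nm emission) by laser-scanning cytometry. Cells: HeLa EGFP-705 splicing reporter, 2 days compound exposure in Optimem/2% FCS.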

[3] = qHTS Assay for Lipid Storage Modulators (AID 1519; calls by dose curve; as to activity change, negative = inhibition: % is scaled to controls: 0 for no effect and ±100 for the full control effect); conditions: Drosophila S3 cells, BODIPY lipid droplet/cell ratio, laser cytometry, cells loaded with oleic acid
Outline: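 Cells seeded at 5,000 per well were treated with compounds over a concentration series and loaded with oleic acid (400 uM, as added). Lipid droplet fluorescence (488 nm excitation, 500-530 nm channel) was read by laser-scanning cytometry and normalized to 20 uM Triacsin C.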

Furin (Homo sapiens) = Furin (Homo sapiens) (UniProt P09958); assay: Furin counterscreen qHTS for Zika virus inhibitors (AID 1347149);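 also: purified recombinant full-length human furin enzyme at 5 nM; fluorescence gain from furin cutting a BOC-RVRR-AMC peptide substrate over 15 min; top concentration of the series differs between compounds; plate controls were no-inhibitor control for no effect and no-enzyme control for full effect; nearly all actives have a fitted effect of over 70% in size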
Sequence of Furin (Homo sapiens) (P09958 whole entry, looked up): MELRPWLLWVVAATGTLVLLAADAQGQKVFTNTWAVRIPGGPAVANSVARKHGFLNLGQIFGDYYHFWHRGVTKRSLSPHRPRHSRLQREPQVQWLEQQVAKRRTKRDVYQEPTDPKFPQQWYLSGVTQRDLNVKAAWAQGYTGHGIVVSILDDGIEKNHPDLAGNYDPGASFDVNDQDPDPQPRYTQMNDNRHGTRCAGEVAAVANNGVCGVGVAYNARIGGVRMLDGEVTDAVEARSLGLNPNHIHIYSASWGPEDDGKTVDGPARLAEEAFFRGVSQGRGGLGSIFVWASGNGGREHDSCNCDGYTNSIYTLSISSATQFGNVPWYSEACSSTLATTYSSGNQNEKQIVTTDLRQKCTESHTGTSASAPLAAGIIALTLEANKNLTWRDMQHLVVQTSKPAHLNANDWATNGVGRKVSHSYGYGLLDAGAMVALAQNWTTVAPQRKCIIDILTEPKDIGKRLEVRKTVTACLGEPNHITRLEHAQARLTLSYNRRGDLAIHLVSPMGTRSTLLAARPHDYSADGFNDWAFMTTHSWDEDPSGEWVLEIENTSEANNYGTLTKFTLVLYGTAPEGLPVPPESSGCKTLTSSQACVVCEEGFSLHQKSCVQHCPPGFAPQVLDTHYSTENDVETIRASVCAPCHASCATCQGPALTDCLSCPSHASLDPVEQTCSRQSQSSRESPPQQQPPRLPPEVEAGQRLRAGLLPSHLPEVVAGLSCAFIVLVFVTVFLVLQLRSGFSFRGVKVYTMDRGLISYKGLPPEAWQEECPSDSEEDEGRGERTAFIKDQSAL
Outline: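 Counterscreen measures cleavage of 2 microM BOC-RVRR-AMC, below its ~15 microM Km, by 5 nM full-length human furin at pH 7.0 after a 15-min compound preincubation. Inhibition derives from the 15-min fluorescence increase at 37C.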

[4] = Confirmatory screen GU Rhodamine qHTS for Zika virus inhibitors qHTS (AID 1347157); also: potency is read from the fitted curve at half-maximal effect; nearly all actives have a fitted effect of over 70% in size
Outline: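 Percent inhibition derives from the 15-min fluorescence change (ex 480, em 540 nm), normalized to no-enzyme and no-inhibitor wells. Reactions contained 25 nM NS2B-NS3 complex and 1.5 microM substrate in 10 mM Tris-HCl pH 8.0.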

[5] = ZIKV-mCherry secondary qHTS for Zika virus inhibitors (AID 1347158); also: top concentration of the series differs between compounds
Outline: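 Compounds were tested in Vero monkey kidney cells infected with recombinant mCherry-expressing Zika virus at MOI 1 for 48-72 h at 37 °C. Fixed cells were nuclear-stained and imaged, and infection rate was taken as the fraction of mCherry-positive cells.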

[6] = tested on: Zika virus NS2B-NS3 protease (linked construct); assay: Primary screen NINDS Rhodamine qHTS for Zika virus inhibitors (AID 1347160); also: potency is read from the fitted curve at half-maximal effect; nearly all actives have a fitted effect of over 55% in size
Outline: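 Aprotinin served as in-plate control. Conditions: 25 nM linked NS2B-NS3, pH 8.0 Tris buffer, titrated compounds, 15 min preincubation and 15 min reaction with 1.5 microM Rhod110 substrate at room temperature.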

[7] = Confirmatory screen NINDS Rhodamine qHTS for Zika virus inhibitors (AID 1347161); also: potency is read from the fitted curve at half-maximal effect; nearly all actives have a fitted effect of over 60% in size
Outline: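 Percent inhibition, normalized to uninhibited and enzyme-free controls, is fitted to a 4-parameter Hill equation. Fluorescence change comes from a 15-min cleavage of 1.5 microM bis-peptide Rhodamine110 substrate by 25 nM linked NS2B-NS3 at room temperature.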

[8] = tested on: Zika virus NS2B-NS3 protease (linked); assay: 384 well plate NINDS AMC confirmatory qHTS for Zika virus inhibitors (AID 1347163); also: potency is read from the fitted curve at half-maximal effect; nearly all actives have a fitted effect of over 50% in size
Outline: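 Fluorescence at 355/460 nm was read after 25 minutes of cleavage of 30 microM Ac-VKTGKR-AMC at room temperature, in the dark. Before substrate addition, compounds (up to 1 mM final) sat ~15 minutes with 5, 30 or 60 nM linked protease. Signals were normalized to no-enzyme and no-inhibitor wells.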

[9] = tested on: Zika virus NS2B-NS3 protease (linked construct); assay: 384 well plate NINDS Rhodamine confirmatory qHTS for Zika virus inhibitors (AID 1347164);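 also: fluorescence from protease cleavage of Ac-LKRR-rhodamine 110 substrate; potency is read from the fitted curve at half-maximal effect; nearly all actives have a fitted effect of over 65% in size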
Outline: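 Enzyme (final 5/30/60 nM) + cpd (DMSO), ~15 min; add Ac-LKRR-Rd 10 microM final; 25 min RT, dark; FI ex 485/em 538; normalized to no-enzyme, no-inhibitor ctrls; aprotinin intraplate ctrl.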

[10] = OV-KATE Cancer Cell Toxicity qHTS against the NCATS CANVASS Library (AID 1347345); also: % is scaled to controls: 0 for no effect and ±100 for the full control effect
Outline: (§1)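 1000 cells/well; 4 h settle; 11-pnt titration; 72 h, 37 degrees C, 5% CO2; CellTiter-Glo, 15min RT; luminescence read.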

[11] = HPAF-II Cancer Cell Toxicity qHTS against the NCATS CANVASS Library (AID 1347346); also: % is scaled to controls: 0 for no effect and ±100 for the full control effect; nearly all actives have a fitted effect of over 55% in size
Outline: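 First, HPAF-II cells are plated (1000 cells/well) and held 4 h at 37 degrees C. Next, compounds are pin-transferred as an 11-point series. After 72 h, CellTiter-Glo is added and luminescence measured.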

[12] = OV-SAHO Cancer Cell Toxicity qHTS against the NCATS CANVASS Library (AID 1347348); also: % is scaled to controls: 0 for no effect and ±100 for the full control effect; nearly all actives have a fitted effect of over 55% in size
Outline: as §1

[13] = Panc-1005 Cancer Cell Toxicity qHTS against the NCATS CANVASS Library (AID 1347349); also: potency is read from the fitted curve at half-maximal effect; nearly all actives have a fitted effect of over 60% in size
Outline: as §1

[14] = A2780 Cisplatin Sensitive Ovarian Cancer Cell Toxicity qHTS against the NCATS CANVASS Library (AID 1347353); also: % is scaled to controls: 0 for no effect and ±100 for the full control effect; nearly all actives have a fitted effect of over 60% in size
Outline: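 Cells are plated at 750 per well and rest for 4 hours. Compounds are added across eleven concentrations, and incubated 72 hours before ATP is quantified by luminescence.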

[15] = UWB1.289-WTBRCA1 Cancer Cell Toxicity qHTS against the NCATS CANVASS Library (AID 1347354); also: % is scaled to controls: 0 for no effect and ±100 for the full control effect
Outline: (§2)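 First, 1000 cells go into each well and rest for 4 hours. Next, an 11-point dilution range is pinned in. Plates then incubate 72 hours before CellTiter-Glo addition and luminescence reading.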

[16] = HEK-293 Cancer Cell Toxicity qHTS against the NCATS CANVASS Library (AID 1347355); also: % is scaled to controls: 0 for no effect and ±100 for the full control effect; nearly all actives have a fitted effect of over 65% in size
Outline: as §2

[17] = HPAF-II 24hr Apoptosis Induction qHTS against the NCATS CANVASS Library (AID 1347356); also: 0% is about no effect
Outline: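 Cells seeded at 500 per well, then compounds pin-transferred in an 11-point concentration series. After 24 hours at 37 degrees C, Caspase-Glo 3/7 was added and luminescence measured following 15 min at room temperature.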

[18] = HEK293 18hr Apoptosis Induction qHTS against the NCATS CANVASS Library (AID 1347357); also: 0% is about no effect
Outline: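 Cells seeded at 500/well in DMEM + 10% FBS. Compounds pinned, 11 concentrations. 18 h, 37 degrees C/5% CO2. Caspase-Glo 3/7 added, 15 min RT dark, luminescence read.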

[19] = HPAF-II 12hr Apoptosis Induction qHTS against the NCATS CANVASS Library (AID 1347358); also: 0% is about no effect
Outline: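 Cells plated at 500 per well are dosed with compound and incubated 12 hours at 37 degrees C. Caspase-Glo 3/7 reagent is added and, after 15 min at room temperature, luminescence proportional to caspase activity is measured.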

[20] = HEK293 24hr Apoptosis Induction qHTS against the NCATS CANVASS Library (AID 1347359); also: 0% is about no effect
Outline: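 HEK293 cells (500/well, DMEM + 10% FBS) were exposed to compounds in an 11-point series for 24 hours at 37 degrees C, then caspase-3/7 activity was read by Caspase-Glo DEVD luciferase luminescence after 15 min.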

O=C(OC1Cc2c(O)cc(O)cc2OC1c1cc(O)c(O)c(O)c1)c1cc(O)c(O)c(O)c1 (stereo not drawn)
13.6%: max response ([3]; measured here: lipid channel max response)
inactive: outcome [1] | outcome [2] | activity change, negative = inhibition ([3]; at 57.5 µM (top of the series)) 7.9% | Potency (Furin (Homo sapiens)) | Potency [5] | Potency [10] | Potency [11] | Potency [12] | Potency [14] | Potency [15] | Potency [16] | outcome [17] | Potency [18] | Potency [19] | Potency [20]
active: Potency [4] 7.94 µM | Potency [6] 1.56 µM | Potency [7] 7.94 µM | Potency [8] 15.8 µM | Potency [9] 89.1 µM | Potency [13] 18.8 µM
1.63%: max response ([3]; measured here: cell count channel max response)
